# From PubChem BioAssay
# Several values for one entry are separate records, joined by “and”; a condition that tells them apart may be missing. Equal entries are not always repeated. Activity calls are given as the source filed them. Unless noted, no stated cut-off is given here; in the data, active means inhibition above about 80%; inactive means the rest.
# Tests used:
# [1] = LFS_MB_P medulloblastoma growth inhibition, cell-based, chromothripsis tumors, cisplatin or BGB combos (AID 1671449); conditions: LFS_MB_P medulloblastoma cells;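 further: cells exposed for 96 hours; 0% = vehicle DMSO and 100% = killing by high DMSO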
# [2] = HDN33 neuroblastoma growth inhibition, cell-based, chromothripsis tumors, cisplatin or BGB combos (AID 1671450); conditions: HDN33 neuroblastoma cells, stronger effect = higher value;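 further: cells exposed to compound for four days; 0% = vehicle DMSO and 100% = cell killing by high DMSO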
# [3] = ICB984 medulloblastoma cell growth inhibition, synergistic combos for chromothripsis tumors, cisplatin or BGB combos (AID 1671451; call rule not given here;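 further: cells exposed for 96 hours before readout; 0% = vehicle DMSO and 100% = killing by high DMSO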); conditions: ICB984 medulloblastoma cells, drug combinations, stronger effect = higher value
# [4] = LFS_MB_1R medulloblastoma cell growth inhibition, synergistic combos for chromothripsis tumors, cisplatin or BGB combos (AID 1671452); conditions: LFS_MB_1R medulloblastoma cells, stronger effect = higher value;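 further: cells exposed for 96 hours before readout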
# [5] = HTB85 osteosarcoma cell growth inhibition, synergistic combos for chromothripsis tumors, BGB or cisplatin IC20 combos (AID 1671453); conditions: HTB85 osteosarcoma cells, drug combinations, stronger effect = higher value;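 further: cells exposed for 96 hours before readout; 0% = vehicle DMSO and 100% = high DMSO killing control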
# [6] = CRL2098 osteosarcoma cell growth inhibition, synergistic combos for chromothripsis tumors, BGB or cisplatin IC20 combos (AID 1671454); conditions: CRL2098 osteosarcoma cells, drug combinations, stronger effect = higher value;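 further: cells exposed for 96 h before readout; 0% = vehicle DMSO and 100% = killing by high DMSO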
# [7] = HD-MB03 medulloblastoma cell growth inhibition, synergistic combos for chromothripsis tumors, BGB or cisplatin IC20 combos (AID 1671455; in the data active means inhibition above about 83%;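 further: 0% = vehicle DMSO and 100% = high DMSO as cytotoxic control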); conditions: HD-MB03 medulloblastoma cells, stronger effect = higher value
# [8] = UWB1.289 ovarian carcinoma cell growth inhibition, synergistic combos for chromothripsis tumors, BGB or cisplatin combos (AID 1671456); conditions: UWB1.289 ovarian carcinoma cells, stronger effect = higher value;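 further: cells exposed to compound for four days; 0% = vehicle DMSO and 100% = killing by high DMSO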
# [9] = LFS_MB_2R medulloblastoma cell growth inhibition, synergistic combos for chromothripsis tumors, cisplatin combos (AID 1671457); conditions: LFS_MB_2R medulloblastoma cells, stronger effect = higher value;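 further: cells exposed to compound for four days before readout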
# [10] = MDA-MB-436 breast carcinoma cell growth inhibition, synergistic combos for chromothripsis tumors, BGB or cisplatin combos (AID 1671458; call rule not given here;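 further: cells exposed for 96 hours; 0% = vehicle DMSO and 100% = killing by high DMSO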); conditions: MDA-MB-436 breast carcinoma growth inhibition, drug combinations, stronger effect = higher value
# [11] = UWB1.289_BRCA1 ovarian cancer growth, cell-based, BGB or cisplatin combinations (AID 1671459); conditions: UWB1.289 BRCA1 ovarian carcinoma, drug combinations, stronger effect = higher value
# [12] = human astrocyte viability loss, single and combined drugs, cytotoxicity control for chromothriptic childhood tumor combination screen, cell-based, BGB or cisplatin IC20 combos (AID 1671460); conditions: Human astrocytes, drug combinations, stronger effect = higher value;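 further: cells exposed to compounds for 96 hours before viability readout; 0% = vehicle and 100% = killing control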
# [13] = growth inhibition of BT084 medulloblastoma cells, cell-based, ICGC_MB145, cisplatin and BGB IC40 combos (AID 1671461); conditions: drug combinations, stronger effect = higher value;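 further: cells exposed to drugs for 96 hours; 0% = vehicle DMSO and 100% = high DMSO full killing control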
# [14] = growth inhibition of RCMB18 medulloblastoma cells, cell-based, cisplatin and BGB IC40 combos (AID 1671462); conditions: stronger effect = higher value;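 further: cells exposed to compound for four days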
# [15] = growth inhibition of CRL1545 osteosarcoma cells, cell-based, cisplatin and BGB IC20 combos (AID 1671464); conditions: stronger effect = higher value;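 further: cells exposed to compound for 96 hours before readout; 0% = vehicle DMSO and 100% = high DMSO killing control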
# [16] = measured here: combination with BGB IC40, at 0.05 µM
# [17] = measured here: combination with cisplatin, at 5 µM, stronger effect = higher value
# [18] = measured here: with BGB IC20 combination, at 0.5 µM
# [19] = measured here: with cisplatin IC20 combination, at 0.5 µM
# [20] = measured here: combination with cisplatin, at 0.5 µM
# [21] = measured here: combination with cisplatin, at 5 µM
# [22] = measured here: with cisplatin IC20, at 5 µM
compound,measurement,setting,value
CO[C@H]1/C=C/O[C@@]2(C)Oc3c(C)c(O)c4c(O)c(c5c(c4c3C2=O)=NC2(CCN(CC(C)C)CC2)N=5)NC(=O)/C(C)=C\C=C\[C@H](C)[C@H](O)[C@@H](C)[C@@H](O)[C@@H](C)[C@H](OC(C)=O)[C@@H]1C,inhibition,"[1]; at 0.5 µM, stronger effect = higher value",6.6% (inactive)
same,inhibition,"[1]; measured here: combination with BGB IC20, at 0.005 µM",-30.2%
same,inhibition,"[1]; measured here: combination with BGB IC40, at 0.005 µM",-46.5%
same,inhibition,[1]; [16],-18.6%
same,inhibition,"[1]; measured here: combination with cisplatin, at 0.5 µM, stronger effect = higher value",63%
same,inhibition,[1]; [17],-0.387%
same,inhibition,"[2]; BGB combo, at 5 µM",-22.5%
same,inhibition,[2]; at 0.5 µM,1.4% (inactive)
same,inhibition,"[2]; cisplatin combo, at 5 µM",-9.76%
same,inhibition,[2]; [18],-13.2%
same,inhibition,[2]; [19],8.47%
same,inhibition,"[2]; single agent, at 5 µM",11%
same,inhibition,"[3]; BGB IC20 combo, at 0.005 µM",3.39%
same,inhibition,"[3]; BGB IC40 combo, at 0.005 µM",6.3%
same,inhibition,"[3]; BGB IC40 combo, at 0.05 µM",12%
same,inhibition,[3]; at 0.5 µM,-8.24% (inactive)
same,inhibition,"[3]; cisplatin combo, at 0.05 µM",7.56%
same,inhibition,"[3]; cisplatin combo, at 0.5 µM",-8.29%
same,inhibition,"[3]; cisplatin combo, at 5 µM",0.667%
same,inhibition,"[3]; measured here: 5 uM single agent, at 5 µM",-5.87%
same,inhibition,[4]; at 0.5 µM,-1.23% (inactive)
same,inhibition,[4]; [16],-1.35%
same,inhibition,[4]; [20],1.03%
same,inhibition,[4]; [21],-6.05%
same,inhibition,[5]; at 0.5 µM,5.7% (inactive)
same,inhibition,"[5]; measured here: with BGB IC20, at 0.5 µM",19%
same,inhibition,"[5]; measured here: with BGB IC20, at 5 µM",26.5%
same,inhibition,"[5]; measured here: with cisplatin IC20, at 0.5 µM",-4.7%
same,inhibition,[5]; [22],9.84%
same,inhibition,"[5]; single agent, at 5 µM",14.9%
same,inhibition,[6]; at 0.5 µM,1.32% (inactive)
same,inhibition,"[6]; measured here: combination with BGB at IC20, at 0.5 µM",-21.2%
same,inhibition,"[6]; measured here: combination with cisplatin at IC20, at 0.5 µM",29.4%
same,inhibition,[7]; at 0.5 µM,5.15% (inactive)
same,inhibition,"[7]; measured here: combo with BGB at IC20, at 0.5 µM",7.14%
same,inhibition,"[7]; measured here: combo with cisplatin at IC20, at 0.5 µM",3.29%
same,inhibition,[8]; at 0.5 µM,1.18% (inactive)
same,inhibition,"[8]; measured here: inhibition with BGB combination, at 0.05 µM",4.24%
same,inhibition,"[8]; measured here: inhibition with cisplatin combination, at 0.05 µM",-0.452%
same,inhibition,[9]; at 0.5 µM,1.7% (inactive)
same,inhibition,[9]; [20],13.1%
same,inhibition,[9]; [21],18.7%
same,inhibition,[10]; at 0.5 µM,0.36% (inactive)
same,inhibition,"[10]; measured here: BGB combination, at 0.5 µM",1.73%
same,inhibition,"[10]; measured here: BGB combination, at 5 µM",-12.5%
same,inhibition,"[10]; measured here: cisplatin combination, at 0.5 µM",-2.44%
same,inhibition,"[10]; measured here: cisplatin combination, at 5 µM",-1.97%
same,inhibition,"[11]; BGB combination, concentration series, at 5 µM",-1.95%
same,inhibition,[11]; at 0.5 µM,1.5% (inactive)
same,inhibition,"[11]; cisplatin combination, concentration series, at 5 µM",4.45%
same,inhibition,[12]; at 0.5 µM,-10.5% (inactive)
same,inhibition,"[12]; measured here: combo with BGB IC20, at 0.5 µM",-5.38%
same,inhibition,"[12]; measured here: combo with cisplatin IC20, at 0.5 µM",-10.5%
same,inhibition,[13]; at 0.5 µM,0.406% (inactive)
same,inhibition,"[13]; cisplatin combination, at 0.5 µM",-4.06%
same,inhibition,"[13]; cisplatin combination, at 5 µM",-22.6%
same,inhibition,"[13]; measured here: BGB IC40 combination 0.05 uM, at 0.05 µM",-14.2%
same,inhibition,"[13]; single agent, at 5 µM",14.2%
same,inhibition,[14]; at 0.5 µM,-2.39% (inactive)
same,inhibition,"[14]; cisplatin combo, at 5 µM",17.1%
same,inhibition,"[14]; measured here: BGB IC40 combination, at 0.05 µM",-17.4%
same,inhibition,[14]; [20],-9.55%
same,inhibition,"[14]; single agent, at 5 µM",16.6%
same,inhibition,[15]; at 0.5 µM,7.88% (inactive)
same,inhibition,[15]; [18],-2.39%
same,inhibition,[15]; [19],11.6%
same,inhibition,"[15]; single agent, at 0.05 µM",4.52%
same,inhibition,"[15]; single agent, at 5 µM",-19.7%
COc1cccc2c1C(=O)c1c(O)c3c(c(O)c1C2=O)CC(O)(C(=O)CO)CC3OC1CC(N)C(O)C(C)O1 (stereo not drawn),inhibition,[1]; [17],118% and 119% and 108%
same,inhibition,"[2]; single agent, at 5 µM",99.7% and 99.6%
same,inhibition,[5]; at 0.5 µM,98.7% (active) and 98.9% (active) and 98.5% (active)
same,inhibition,[5]; [22],99.4% and 99.6% and 99.7%
same,inhibition,"[15]; single agent, at 5 µM",99.7% and 99.6% and 99.8%
